Results from the supplement of paper PMC4166925.
± gives the standard deviation of the averaged measurements. Over roughly 33,000 sequences, “E-score (dimensionless, -0.5 to 0.5)” has its median near -0.046; the highest 2% begin near 0.36. Only a selection was taken, and the highest values are over-represented in it overall.

System: T1, SpTbr T-box DNA-binding domain (GST fusion)
T1 sequence: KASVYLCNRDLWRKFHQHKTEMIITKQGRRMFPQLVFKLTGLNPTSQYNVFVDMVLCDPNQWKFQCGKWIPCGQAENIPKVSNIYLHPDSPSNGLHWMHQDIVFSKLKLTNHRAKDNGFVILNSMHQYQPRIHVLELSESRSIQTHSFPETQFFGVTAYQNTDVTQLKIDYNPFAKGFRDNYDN
Test: PBM E-score of 8-mer (E-score (dimensionless, -0.5 to 0.5)); Tbr is Tbrain of the sea star Patiria miniata (Pm) or the sea urchin Strongylocentrotus purpuratus (Sp); higher = stronger binding preference
Conditions: the construct has about 5 more residues each side
Procedure: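 Universal protein-binding microarray (Agilent AMADID 016060, 60-bp probes with a 35-bp variable region) incubated with 200 nM GST-fused Strongylocentrotus purpuratus Tbr T-box DNA-binding domain (residues 362-554) in PBS pH 7.5. Scored for every ungapped 8-mer (given with its reverse complement) as E-score (range -0.5 to 0.5; >0.45 counts as bound) and Z-score of median probe intensity. Two replicate arrays (datasets 1 and 2).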
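Note: protein at 200 nM in PBS on universal double-stranded arrays.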

| Sequence | PBM E-score of 8-mer |
| --- | --- |
| GTGTGGGA | 0.387 ± 0.038 |
| GCGAACGC | 0.3749 ± 0.0018 |
| TCCGTGAA | 0.16 ± 0.012 |
| AGTTCGCG | 0.296 ± 0.038 |
| TACGTTCA | -0.0963 ± 0.066 |
| CCACTTTC | 0.0779 ± 0.016 |
| CAGCTTGG | -0.00698 ± 0.044 |
| ATCACCAC | 0.113 ± 0.004 |
| ACCTCACC | 0.224 ± 0.017 |
| GATCACGC | 0.359 ± 0.037 |
| CCGTACAA | -0.197 ± 0.0048 |
| CTGGTGAC | 0.162 ± 0.074 |
| AAGCGTGA | 0.415 ± 0.01 |
| AGTGACAT | 0.277 ± 0.056 |
| ATATGAAT | -0.00217 ± 0.023 |
| AACACCCA | 0.293 ± 0.035 |
| ATCCTGCC | -0.182 ± 0.054 |
| ATCACGCC | 0.403 ± 0.0051 |
| GAATCTTA | -0.197 ± 0.05 |
| CGTTGACC | 0.0141 ± 0.0079 |
| CACACCAG | 0.386 ± 0.036 |
| ATGGACAA | 0.101 ± 0.003 |
| GTCGCCCA | 0.198 ± 0.0069 |
| ATTTGTGG | 0.075 ± 0.012 |
| GTAGGTGA | 0.379 ± 0.023 |

| Sequence | PBM E-score of 8-mer |
| --- | --- |
| GGGGTCGA | -0.0352 ± 0.02 |
| CAGTGCGC | 0.00847 ± 0.051 |
| ACAGATGT | 0.152 ± 0.018 |
| GGTACTCA | -0.0116 ± 0.057 |
| TAGACCCA | -0.101 ± 0.067 |
| TACCTACA | -0.24 ± 0.016 |
| AACTGTGG | 0.128 ± 0.0018 |
| TGAGAGAA | 0.0644 ± 0.036 |
| CCTATGCG | 0.00647 ± 0.019 |
| TCTGTCAA | 0.109 ± 0.046 |
| GGGCGTGA | 0.44 ± 0.015 |
| CGAGGTGA | 0.418 ± 0.01 |
| AAGTTAAA | 0.0719 ± 0.053 |
| AGAGGTGA | 0.298 ± 0.023 |
| AGCGTGAA | 0.413 ± 0.018 |
| CCCACGTA | -0.0631 ± 0.1 |
| AGTGCCCC | -0.185 ± 0.025 |
| CAACACCA | 0.37255 ± 7.8e-05 |
| AAATGGTA | -0.152 ± 0.041 |
| ATTGTGGA | 0.0374 ± 0.11 |
| ACACCTGC | 0.4527 ± 0.0032 |
| CCTGCGAA | 0.367 ± 0.0099 |
| AACACCCT | 0.4 ± 0.0049 |
| AGTTGTCC | -0.136 ± 0.07 |
| CTCGCGAA | 0.389 ± 0.012 |

| Sequence | PBM E-score of 8-mer |
| --- | --- |
| GGCGACAA | 0.3676 ± 0.0007 |
| TACACCTA | 0.377 ± 0.0086 |
| GCGCTAAC | 0.388 ± 0.007 |
| ACACATCG | 0.394 ± 0.014 |
| ATCTGGCG | 0.0377 ± 0.0091 |
| CTTCACTA | 0.0992 ± 0.0044 |
| TCACCTGA | 0.3337 ± 0.0032 |
| GTGTTGGA | 0.367 ± 0.0068 |
| AACTGCTC | 0.00139 ± 0.031 |
| GCGTTAAC | 0.374 ± 0.011 |
| CCCCTAGG | -0.0502 ± 0.012 |
| GAAGTCGA | 0.107 ± 0.051 |
| GCGTGTTA | 0.302 ± 0.018 |
| GTGTGTTA | 0.318 ± 0.021 |
| CAGCCGGA | 0.05 ± 0.018 |
| CACCAAGC | 0.129 ± 0.017 |
| AGGCGAGC | -0.233 ± 0.11 |
| ACAACACT | 0.345 ± 0.0051 |
| GAGAATAC | -0.0812 ± 0.016 |
| CCTCGCAG | 0.128 ± 0.0015 |
| TGTGTCAA | 0.398 ± 0.011 |
| GTGCTAAC | 0.432 ± 0.012 |
| CGTGCCAA | 0.306 ± 0.03 |
| GACAATCC | 0.0693 ± 0.021 |
| GGTCTCAA | -0.0536 ± 0.098 |

| Sequence | PBM E-score of 8-mer |
| --- | --- |
| AAATCGTT | -0.0755 ± 0.038 |
| GCATGGGC | -0.0364 ± 0.0065 |
| GAAGGTAC | -0.239 ± 0.019 |
| TATGACAA | 0.0285 ± 0.073 |
| CAGTGTCG | 0.266 ± 0.0072 |
| GACACTGA | 0.093 ± 0.019 |
| GACACTTA | 0.393 ± 0.0065 |
| GCCTTCGC | 0.296 ± 0.0037 |
| AACCTCGA | -0.0446 ± 0.051 |
| ACGCCTCA | 0.331 ± 0.01 |
| ACTCACAG | 0.313 ± 0.011 |
| GCGTGCGA | 0.317 ± 0.025 |
| AGGGCGTG | 0.281 ± 0.01 |
| CTGACATC | -0.107 ± 0.031 |
| ACAGCCCT | -0.109 ± 0.054 |
| AGCTAACT | -0.27 ± 0.067 |
| TATTTGAA | -0.214 ± 0.013 |
| TGCGAGAA | 0.36401 ± 0.00027 |
| ATGTCACC | 0.323 ± 0.0098 |
| CTTCTAAC | 0.16 ± 0.038 |
| AAACTTCG | -0.00264 ± 0.024 |
| CGTTGGGC | -0.255 ± 0.022 |
| TGTGCGAA | 0.458 ± 0.0092 |
| CAACACGC | 0.203 ± 0.0098 |
| AACTGTGC | -0.0399 ± 0.045 |

| Sequence | PBM E-score of 8-mer |
| --- | --- |
| ATAACACA | 0.35 ± 0.028 |
| ATCGCAAA | 0.0887 ± 0.0029 |
| CTGAGGAC | 0.0509 ± 0.03 |
| GACGCCCA | -0.0155 ± 0.091 |
| ATGTGTCC | 0.144 ± 0.014 |
| ACTTGTAC | -0.109 ± 0.04 |
| CGCGACCG | 0.29 ± 0.031 |
| GCTTCAAA | 0.0158 ± 0.019 |
| CAGTGCGG | 0.107 ± 0.0036 |
| ACACTTCC | 0.417 ± 0.016 |
| GCGAGAAA | 0.342 ± 0.0013 |
| CCCGAGGG | -0.341 ± 0.026 |
| AACCCCTG | -0.108 ± 0.043 |
| ACTCGCAT | -0.00696 ± 0.059 |
| CGTTGGGA | -0.121 ± 0.024 |
| GCAGCCAC | 0.126 ± 0.026 |
| CGGCGATA | 0.094 ± 0.028 |
| AGGGAGCC | -0.14 ± 0.027 |
| AAAGTAGC | -0.0267 ± 0.0034 |
| CTTTCACA | 0.44384 ± 0.0002 |
| GACACACC | 0.321 ± 0.016 |
| CTCACGCA | 0.375 ± 0.022 |
| CTTAGCAA | 0.0388 ± 0.079 |
| AAACTTGC | 0.102 ± 0.0067 |
| AGGAGAGG | -0.247 ± 0.019 |

| Sequence | PBM E-score of 8-mer |
| --- | --- |
| GTAGGTTA | -0.184 ± 0.0098 |
| TACCACGA | -0.00786 ± 0.00088 |
| AGTGTTCC | 0.0182 ± 0.013 |
| AAGCGTGT | 0.288 ± 0.012 |
| CAGGTGAA | 0.199 ± 0.031 |
| AGGGCTGG | -0.253 ± 0.011 |
| GACGTTCC | -0.197 ± 0.016 |
| ATCGCTCG | -0.0361 ± 0.046 |
| GAGCCAGC | 0.0706 ± 0.066 |
| ATGATGAA | -0.154 ± 0.044 |
| CACCTTAC | 0.413 ± 0.017 |
| ATGCTCTG | -0.168 ± 0.038 |
| AAGACCTT | -0.259 ± 0.0063 |
| AGTCTTGG | -0.101 ± 0.011 |
| AGCGCGAT | 0.276 ± 0.009 |
| GGTGTTAC | 0.4612 ± 0.0021 |
| CCACCTGG | 0.186 ± 0.029 |
| CATGTGTC | 0.3458 ± 0.0021 |
| AAGTGTGT | 0.331 ± 0.0059 |
| TGCAAGAA | -0.0626 ± 0.014 |
| AACAAGGT | 0.271 ± 0.009 |
| GCGCCACA | 0.223 ± 0.014 |
| GGGTGAGA | 0.424 ± 0.0073 |
| AGTGATAA | 0.278 ± 0.067 |
| TACCTCAA | -0.13 ± 0.045 |

| Sequence | PBM E-score of 8-mer |
| --- | --- |
| ATCGTTGC | -0.00439 ± 0.021 |
| CGCGCGGC | 0.208 ± 0.04 |
| AACTCTGC | 0.164 ± 0.011 |
| GCGCTAAA | 0.338 ± 0.014 |
| GTTTAGCA | 0.102 ± 0.11 |
| ATGCGCTC | -0.175 ± 0.02 |
| CGATAGTA | -0.122 ± 0.091 |
| CCCCTCGG | -0.255 ± 0.051 |
| GGCTCTCA | 0.0783 ± 0.047 |
| AAGTGGGG | 0.177 ± 0.0055 |
| AACAGGTC | 0.107 ± 0.0057 |
| TCCATCGA | -0.0839 ± 0.076 |
| CACACCGC | 0.332 ± 0.037 |
| GCGTGCTA | 0.21 ± 0.019 |
| AGATTCCG | -0.0246 ± 0.022 |
| CTGGTGCC | 0.141 ± 0.076 |
| CTGTCACA | 0.358 ± 0.01 |
| CAGATAGA | -0.131 ± 0.025 |
| CAGCCAAC | 0.106 ± 0.037 |
| CACACATC | 0.4 ± 0.013 |
| CCTGACAC | 0.427 ± 0.01 |
| ACCAACGA | 0.102 ± 0.0046 |
| AAACACCG | 0.155 ± 0.0066 |
| TTCGCGAA | 0.3584 ± 0.0003 |
